Measurements taken from the supplement of paper PMC6555819.

Assays:
Assay in all cases: PBM binding z-score (relative to random genomic background probes); higher = stronger binding; sequences stand for … in GC…GCGATTGACAGCGTAGAATGAAGG
[1] = test system: RARb homodimer (NR concentration 270 nM)
Procedure, shortened: (§1)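 Binding z-scores take random background probes as their reference. They come from custom Agilent 4×180K protein-binding microarrays incubated 1 h with ligand-free nuclear receptor dimers, with antibodies against each partner (one per run) detecting binding. Scanned fluorescence was regression-normalized.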

[2] = test system: RARg:RXRa (NR concentration 270 nM, RXRa partner concentration 90 nM)
Procedure, shortened: as §1

[3] = test system: RARg homodimer (NR concentration 270 nM)
Procedure, shortened: as §1

[4] = test system: RXRa DBDmut IVT, anti-RXR (DBD mutation: RXRa K156A/R161A, NR concentration 90 nM)
Procedure, shortened: as §1

[5] = test system: RXRa homodimer (NR concentration 180 nM)
Procedure, shortened: as §1

[6] = test system: THRa:RXRa (NR concentration 90 nM, RXRa partner concentration 90 nM)
Procedure, shortened: as §1

[7] = test system: THRa homodimer (NR concentration 90 nM)
Procedure, shortened: as §1

[8] = test system: VDR homodimer (NR concentration 270 nM)
Procedure, shortened: as §1

Sequence | PBM binding z-score [1] | PBM binding z-score [2] | PBM binding z-score [3] | PBM binding z-score [4] | PBM binding z-score [5] | PBM binding z-score [6] | PBM binding z-score [7] | PBM binding z-score [8]
TCTCGGAGGACACGAAGGACAGAGCTTTCCAGAG | 0.867 | 0.776 | 1.75 | 0.518 | 0.243 | 1.48 | 0.544 | 0.139
ATATGAAGGTTACATCCGGGTCATTCAGGCTATG | 3.52 | 4.75 | 2.62 | 1.08 | 3.74 | 4.11 | 2.47 | 2.96
CGTCAAAGTTGAAGGTAACGTAACAGAAAGCAGC | 0.588 | 0.945 | 1.11 | 0.128 | 0.848 | 0.402 | -0.078 | -0.0561
CCTCGGAGGACAGTAGGTCAGAGCTGTCCGCTTT | 2.39 | 2.09 | 2.06 | 0.0907 | 0.614 | 1.43 | -0.152 | -0.282
TTACCAAGGTGAGCTGAGGTCGTTGAACCAACTC | 1.77 | 1.21 | 0.931 | -0.0646 | 1.57 | 4.77 | 2.02 | 2.01
ACTATTAGTTGACTTAGGGAAACCGATACGACGC | -0.158 | 0.158 | 0.385 | 0.822 | 0.147 | 0.625 | 0.155 | 0.262
TCATACAGGTAAAAGGTGAAAGTCGGTGTGGTAA | 2.02 | 2.07 | 1.09 | 1.58 | 3.18 | 1.81 | 0.619 | 0.324
AGAATGATGTTAAGATCAGGGAAACAGAATACAT | -0.787 | 0.187 | 0.295 | -0.58 | 0.00873 | -0.153 | -0.703 | -0.555
TCTTGTAGATCAGCAGGTAAAGAAAGCTGGCCAA | -0.48 | -0.342 | -0.709 | 0.623 | 0.124 | -0.108 | -0.515 | -0.431
CCTACTGGGCCATCAGGTCATTGACATCAACGTT | 2.72 | 1.97 | 2.1 | 0.333 | 1.81 | 3.22 | 3.14 | 1.41
ACTAGCAGGCCAAGTTTGGGTCACTTAAACAAAG | 2.22 | 2.2 | 1.45 | 0.0842 | 0.809 | 2.58 | 1.22 | 0.22
GCGACTGGTGCATCAGCAGGTTACCATAACTTAA | 0.107 | -0.0711 | -0.351 | -0.127 | -0.12 | 0.163 | -0.356 | -0.21
TCATATAGGTAATGCAGGTGAAAGTCGGCATCTA | 0.531 | 0.489 | 0.438 | 1.04 | 0.993 | 1.1 | 0.297 | 0.176
CGTCCAGGGTCAGAGAGGTCAGTGAATGCCGAGT | 5.27 | 6.18 | 6.48 | 2.79 | 6.28 | 4.29 | 2.13 | 5.45
TCATATAGGTAATACCGGTGAAAGTCGGCATCTA | -0.00712 | 0.24 | 0.212 | 1.35 | 0.935 | 0.246 | 0.113 | -0.092
ACTAGTTGGTCAGCTGAGATCACACACAATTCGG | 0.406 | 0.638 | 0.88 | 0.396 | 0.449 | 0.991 | -0.107 | -0.0701
CCTAGTAGGCCAGGGTCACTCAAGCATTTCGCTT | 3.03 | 3.04 | 2.56 | 0.104 | 3.3 | 2.94 | 1.18 | 1.6
ATCGAAAGGTGGAAGGTGAGTATACCCACCCGAA | 0.363 | 0.767 | 0.717 | -1.21 | 1.12 | 0.406 | -0.497 | 0.146
CAAACTAGGCCACCGGAAGGTCAAAGTCCGCATG | 4.21 | 4.82 | 4.07 | 0.796 | 4.1 | 2.93 | 1.18 | 2.29
CCTGCTAGGTCCTGGTCAGCTAATCTACAGTATG | 0.0603 | -0.177 | -0.17 | -0.107 | -0.298 | -0.0341 | -0.199 | -0.989
AGAATGAGGCTACCAAAGATCAGGGAAACGCTTG | -0.364 | 0.21 | 0.34 | -0.268 | 0.156 | 0.463 | -0.609 | -0.541
CGTCCAAGGTCGTAGGAGGTCAGTGAAGACAGAT | 4.07 | 4.63 | 4.14 | 2.43 | 4.36 | 4.89 | 1.61 | 2.85
AGAACGAGTGCAATGAGTTGATAGCACGGGTGGC | -0.553 | 0.1 | -0.109 | 2.82 | 0.283 | -0.264 | -1.03 | 4.06
GCTATTAGTTGAAAGGGCAACCGTATGATTCTCG | 2.21 | 1.41 | 1.14 | 1.01 | 1.43 | 0.799 | -0.237 | 0.306
ATTTCTAGGTAAAGTTCAGTGAAAGATCGATAGA | 2.55 | 2.02 | 2.7 | 1.59 | 1.44 | 1.48 | 0.574 | 2.39
CATATTAGTTGACCATAAGGGCAACCGAAGCTCG | 2.07 | 1.61 | 1.37 | 0.612 | 0.942 | 1.95 | 1.35 | 1.14
TATACAGGGTCAAAGGCCAGCGTACGAATGTCGA | 3.48 | 5.75 | 4.83 | 2.96 | 7.31 | 3.54 | 0.731 | 2.16
CGAACTAGGTCATTGACAGGAGAGTGAATAGTAA | 2.29 | 3.65 | 4.2 | 2.21 | 2.23 | 2.48 | 0.629 | 0.844
